Where “and” joins values, the source holds several entries; their conditions need not be identical. Equal values may be shown once. Results filed as inconclusive are left out. Calls of active or inactive are those of the source. Rule for the calls, unless noted: active = hit-call score of the fitted dose curve at least 0.9, where 1 is the maximum; inconclusive = response in the unintended direction; inactive = score below 0.9.
What was measured:
[1] = CLD_ACTIN_6hr: CellzDirect (CLD) Gene Expression Assay for Baseline Control (Actin) at 6 hours (AID 2283676);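 note: active means increased actin mRNA relative to DMSO vehicle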
How it was run: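 Baseline actin transcript level measured by qNPA (S1 nuclease protection, chemiluminescence) in human hepatocyte cultures 6 h after chemical exposure; 0.2% DMSO vehicle as reference, cytotoxicity noted from morphology.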

[2] = CCTE_Padilla_ZF_144hpf_TERATOSCORE: (Legacy) CCTE's 144 Hour Post-fertilization zebrafish Assay Teratoscore, Padilla Lab (AID 2283679; active = hit-call score of the fitted dose curve at least 0.9, where 1 is the maximum; inactive = score below 0.9;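 for AC50: zebrafish embryos with chorions exposed by immersion from 6-8 hpf to 5 dpf with daily renewal; teratogenicity score from eye scoring of death hatching and malformations at 144 hpf; higher score means more developmental defects relative to DMSO baseline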)
How it was run: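 Larvae scored by eye at 144 hpf for death, hatching and malformations after a day in clean Hanks'. Before that, daily-renewed exposure at 80 uM (0.4% DMSO, 26C) from roughly 6-8 hpf through 5 dpf, 4 embryos per chemical.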

[3] = read-out: Glyceraldehyde-3-phosphate dehydrogenase (Homo sapiens) (UniProt P04406); assay: CLD_GAPDH_6hr: CellzDirect (CLD) Gene Expression Assay for Baseline Control (Glyceraldehyde 3-phosphate dehydrogenase) at 6 hours (AID 2283681);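 note: active means increased signal relative to DMSO vehicle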
How it was run: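 GAPDH baseline-control readout from qNPA (S1 nuclease digestion, probe hybridization, chemiluminescence) in lysates of cultured human hepatocytes harvested 6 h post-dosing. Chemicals tested at multiple concentrations versus 0.2% DMSO vehicle; microscopy-based cytotoxicity flagged yes/no.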

[4] = read-out: HMG-CoA synthase (HMGCS2), HMGCS2 (gene 3158); assay: CLD_HMGCS2_6hr: CellzDirect (CLD) Gene Expression Assay for HMG-CoA synthase (HMGCS2) at 6 hours (AID 2283682);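 note: actives raise HMGCS2 transcript above the 0.2% DMSO vehicle baseline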
How it was run: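 HMGCS2 transcript induction read by quantitative nuclease protection with chemiluminescence, 6 h after dosing of primary human hepatocytes. Baseline was 0.2% DMSO vehicle; phase-contrast morphology gave a yes/no cytotoxicity annotation.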

[5] = read-out: xenobiotic metabolism (CYP1A2), CYP1A2 (gene 1544); assay: CLD_CYP1A2_24hr: CellzDirect (CLD) Gene Expression Assay for xenobiotic metabolism (CYP1A2) at 24 hours (AID 2283683)
How it was run: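 CYP1A2 mRNA induction measured by quantitative nuclease protection (chemiluminescent) in human primary hepatocytes 24 h after multi-concentration chemical dosing with daily fresh solutions. DMSO (0.2%) baseline; positive-direction fitting; morphology-based cytotoxicity noted.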

[6] = read-out: glucuronosyltransferase (UGT1A1), UGT1A1 (gene 54658); assay: CLD_UGT1A1_24hr: CellzDirect (CLD) Gene Expression Assay for glucuronosyltransferase (UGT1A1) at 24 hours (AID 2283696)
How it was run: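 UGT1A1 transcript induction was measured by quantitative nuclease protection assay (chemiluminescence) in human hepatocyte cultures 24 h after daily fresh dosing, with 0.2% DMSO as vehicle and baseline.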

[7] = read-out: Cytochrome P450 2B6 (Homo sapiens) (UniProt P20813); assay: CLD_CYP2B6_48hr: CellzDirect (CLD) Gene Expression Assay for xenobiotic metabolism (CYP2B6) at 48 hours (AID 2283699);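 note: actives raise transcript level above DMSO so potency reflects induction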
How it was run: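 CYP2B6 transcript induction, read by quantitative nuclease protection (S1 digestion, chemiluminescent detection) 48 h after dosing, is fitted upward against 0.2% DMSO. Cultured human liver primary cells, two donor preparations, received fresh chemical daily over multiple concentrations.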

[8] = read-out: Cytochrome P450 2B6 (Homo sapiens) (UniProt P20813); assay: CLD_CYP2B6_6hr: CellzDirect (CLD) Gene Expression Assay for xenobiotic metabolism (CYP2B6) at 6 hours (AID 2283677);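 note: actives raise CYP2B6 transcript above DMSO baseline so AC50 marks an inducer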
How it was run: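 CYP2B6 transcript levels, read by chemiluminescent qNPA, were fitted for increase versus DMSO baseline; cultured human liver hepatocytes from two donor preparations were harvested 6 h after exposure to test chemicals at multiple concentrations.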

[9] = read-out: Cytochrome P450 2C9 (Homo sapiens) (UniProt P11712); assay: CLD_CYP2C9_24hr: CellzDirect (CLD) Gene Expression Assay for xenobiotic metabolism (CYP2C9) at 24 hours (AID 2283688)
How it was run: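 Induction of CYP2C9 mRNA was quantified by quantitative nuclease protection assay (chemiluminescence), gain of signal versus 0.2% DMSO vehicle, 24 h after dosing. Human primary hepatocytes (two donors) received fresh chemical daily at multiple concentrations; morphology-based cytotoxicity flagged yes/no.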

[10] = read-out: ABC Transporter (ABCB1), ABCB1 (gene 5243); assay: CLD_ABCB1_48hr: CellzDirect (CLD) Gene Expression Assay for ABC Transporter (ABCB1) at 48 hours (AID 2283695);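 for AC50: potency for induction meaning increase of mRNA over DMSO vehicle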
How it was run: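 ABCB1 mRNA was measured by quantitative nuclease protection assay (chemiluminescence) 48 h after dosing. Human hepatocyte cultures from two separate donors received fresh dosing solutions daily for two days, with 0.2% DMSO as vehicle. Positive-direction fit against DMSO.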

[11] = CLD_ACTIN_48hr: CellzDirect (CLD) Gene Expression Assay for Baseline Control (Actin) at 48 hours (AID 2283702)
How it was run: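 Background-control actin mRNA read by qNPA chemiluminescence at 48 h. Human hepatocyte cultures from two donors received fresh multi-concentration chemical doses daily for two days; 0.2% DMSO served as vehicle baseline.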

[12] = read-out: xenobiotic metabolism (CYP1A1), CYP1A1 (gene 1543); assay: CLD_CYP1A1_24hr: CellzDirect (CLD) Gene Expression Assay for xenobiotic metabolism (CYP1A1) at 24 hours (AID 2283673);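 note: CYP1A1 mRNA level by quantitative nuclease protection with chemiluminescence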
How it was run: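 Transcript levels were read at 24 h by qNPA chemiluminescence in human liver primary cells. Cells got daily fresh dosing at multiple concentrations (vehicle 0.2% DMSO). Induction fitted upward against DMSO; phase-contrast cytotoxicity annotated.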

[13] = read-out: Cytochrome P450 2C19 (Homo sapiens) (UniProt P33261); assay: CLD_CYP2C19_48hr: CellzDirect (CLD) Gene Expression Assay for xenobiotic metabolism (CYP2C19) at 48 hours (AID 2283700);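 note: fitted upward so actives raise CYP2C19 mRNA above the 0.2% DMSO vehicle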
How it was run: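 CYP2C19 mRNA induction read by chemiluminescent quantitative nuclease protection assay after 48 h, with fresh compound added daily for two days to cultured human liver hepatocytes. Activity fitted upward against 0.2% DMSO vehicle.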

[14] = read-out: Cytochrome P450 3A4 (Homo sapiens) (UniProt P08684); assay: CLD_CYP3A4_24hr: CellzDirect (CLD) Gene Expression Assay for xenobiotic metabolism (CYP3A4) at 24 hours (AID 2283689)
How it was run: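 CYP3A4 mRNA induction read by quantitative nuclease protection (chemiluminescence) 24 hr after dosing. Cultured human hepatocytes (two donor preparations) treated daily, vehicle 0.2% DMSO; phase-contrast morphology annotates cytotoxicity.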

[15] = read-out: xenobiotic metabolism (CYP1A2), CYP1A2 (gene 1544); assay: CLD_CYP1A2_48hr: CellzDirect (CLD) Gene Expression Assay for xenobiotic metabolism (CYP1A2) at 48 hours (AID 2283703)
How it was run: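 Cytotoxicity was flagged yes/no from morphology, while CYP1A2 transcript induction was detected by qNPA chemiluminescence after a 48-hour exposure. Human primary hepatocyte cultures from separate donors received fresh dosing solutions daily over two days, with 0.2% DMSO as vehicle and baseline.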

[16] = read-out: HMG-CoA synthase (HMGCS2), HMGCS2 (gene 3158); assay: CLD_HMGCS2_24hr: CellzDirect (CLD) Gene Expression Assay for HMG-CoA synthase (HMGCS2) at 24 hours (AID 2283691)
How it was run: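 qNPA with S1 nuclease digestion and chemiluminescent detection gave HMGCS2 transcript levels, fitted upward against 0.2% DMSO vehicle. Cultured human hepatocytes (two donors) received fresh compound daily and were harvested at 24 h; phase-contrast morphology flagged cytotoxicity.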

[17] = read-out: Glyceraldehyde-3-phosphate dehydrogenase (Homo sapiens) (UniProt P04406); assay: CLD_GAPDH_24hr: CellzDirect (CLD) Gene Expression Assay for Baseline Control (Glyceraldehyde 3-phosphate dehydrogenase) at 24 hours (AID 2283692)
How it was run: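 GAPDH baseline-control readout: qNPA chemiluminescent mRNA signal in human primary hepatocytes harvested 24 h after daily dosing, normalised to 0.2% DMSO with positive fitting direction; cytotoxicity annotated by phase-contrast morphology.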

[18] = read-out: Cytochrome P450 2B6 (Homo sapiens) (UniProt P20813); assay: CLD_CYP2B6_24hr: CellzDirect (CLD) Gene Expression Assay for xenobiotic metabolism (CYP2B6) at 24 hours (AID 2283686)
How it was run: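 qNPA chemiluminescent measurement of mRNA at 24 hours in human primary hepatocyte cultures from two donor preparations, with daily fresh dosing and 0.2% DMSO vehicle as baseline. Morphology-based cytotoxicity flagged yes/no.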

[19] = read-out: ABC Transporter (ABCB11), ABCB11 (gene 8647); assay: CLD_ABCB11_48hr: CellzDirect (CLD) Gene Expression Assay for ABC Transporter (ABCB11) at 48 hours (AID 2283697)
How it was run: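 Induction of ABCB11 mRNA relative to 0.2% DMSO, measured at 48 h by qNPA chemiluminescence. Cultured human hepatocytes (two donors) received fresh dosing solutions at several concentrations on two consecutive days.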

[20] = read-out: ABC Transporter (ABCB1), ABCB1 (gene 5243); assay: CLD_ABCB1_24hr: CellzDirect (CLD) Gene Expression Assay for ABC Transporter (ABCB1) at 24 hours (AID 2283684)
How it was run: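 ABCB1 mRNA induction versus 0.2% DMSO vehicle was read by qNPA chemiluminescence at 24 h. Cultured human hepatocytes from two donor preparations received daily fresh dosing, and phase-contrast cytotoxicity calls were annotated alongside the data.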

Measured: AC50

Chain of Glyceraldehyde-3-phosphate dehydrogenase (Homo sapiens) (P04406 whole entry, looked up): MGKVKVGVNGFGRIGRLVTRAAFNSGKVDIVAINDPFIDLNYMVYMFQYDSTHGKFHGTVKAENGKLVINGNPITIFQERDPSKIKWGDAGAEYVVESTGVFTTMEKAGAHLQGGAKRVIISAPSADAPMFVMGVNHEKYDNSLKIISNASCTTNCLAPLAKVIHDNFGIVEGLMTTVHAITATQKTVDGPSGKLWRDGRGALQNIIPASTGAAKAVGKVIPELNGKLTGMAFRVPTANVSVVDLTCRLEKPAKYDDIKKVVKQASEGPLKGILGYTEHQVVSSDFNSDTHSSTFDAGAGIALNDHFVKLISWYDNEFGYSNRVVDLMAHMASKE
Chain of Cytochrome P450 2C19 (Homo sapiens) (P33261 whole entry, looked up): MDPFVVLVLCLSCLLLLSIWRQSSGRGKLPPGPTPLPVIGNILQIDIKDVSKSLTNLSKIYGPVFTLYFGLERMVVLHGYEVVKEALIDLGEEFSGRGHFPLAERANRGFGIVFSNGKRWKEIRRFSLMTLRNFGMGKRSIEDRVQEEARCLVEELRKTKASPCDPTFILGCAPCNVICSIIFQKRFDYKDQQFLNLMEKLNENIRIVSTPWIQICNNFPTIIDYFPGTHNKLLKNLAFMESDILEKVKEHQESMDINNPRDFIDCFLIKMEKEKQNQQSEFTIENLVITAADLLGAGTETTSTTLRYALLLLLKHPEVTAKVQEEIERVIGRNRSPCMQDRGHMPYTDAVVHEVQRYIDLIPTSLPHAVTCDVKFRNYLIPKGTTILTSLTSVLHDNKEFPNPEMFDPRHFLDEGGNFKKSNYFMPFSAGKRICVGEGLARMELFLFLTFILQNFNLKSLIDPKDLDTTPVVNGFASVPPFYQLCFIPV
Chain of Cytochrome P450 3A4 (Homo sapiens) (P08684 whole entry, looked up): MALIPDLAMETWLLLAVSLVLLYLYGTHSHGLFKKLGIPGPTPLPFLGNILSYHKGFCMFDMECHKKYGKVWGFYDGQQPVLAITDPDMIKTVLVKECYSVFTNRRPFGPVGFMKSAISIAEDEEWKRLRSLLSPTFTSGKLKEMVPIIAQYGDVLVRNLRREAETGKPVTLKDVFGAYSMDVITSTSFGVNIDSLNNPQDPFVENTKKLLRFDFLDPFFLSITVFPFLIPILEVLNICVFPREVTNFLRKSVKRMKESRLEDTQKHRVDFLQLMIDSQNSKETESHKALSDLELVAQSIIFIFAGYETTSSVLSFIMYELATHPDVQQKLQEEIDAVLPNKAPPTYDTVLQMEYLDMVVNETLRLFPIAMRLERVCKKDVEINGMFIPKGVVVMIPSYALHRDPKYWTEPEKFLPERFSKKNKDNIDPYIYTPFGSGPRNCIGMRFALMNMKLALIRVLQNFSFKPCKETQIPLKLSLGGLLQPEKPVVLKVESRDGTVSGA

O=C(Nc1ccccc1)Nc1ccnc(Cl)c1
active: [2] 66 µM | [5] 7.19 µM | [7] 6.77 µM
inactive: [1] | [3] | [4] | [6]

CO/C=C(/C(=O)OC)c1ccccc1Oc1cc(Oc2ccccc2C#N)ncn1
inactive: [1] | [3] | [9] | [6] | [11]
active: [8] 1 µM | [2] 1.46 µM and 4.82 µM and 4.07 µM | [10] 30.2 µM | [7] 2.46 µM

CCOC(=O)C(Cl)Cc1cc(-n2nc(C)n(C(F)F)c2=O)c(F)cc1Cl (stereo unspecified)
inactive: [3] | [5] | [9] | [10] | [6] | [13]
active: [12] 0.39 µM | [2] 0.57 µM | [7] 20 µM

CCCN(CCC)c1c([N+](=O)[O-])cc(S(N)(=O)=O)cc1[N+](=O)[O-]
active: [12] 4.81 µM | [2] 15.8 µM and 15.6 µM | [14] 11.1 µM
inactive: [4] | [9] | [10] | [6] | [15]

CCCCOC(=O)c1ccccc1C(=O)OCCCC
active: [2] 1.83 µM | [5] 4.9 µM and 20 µM | [15] 10.6 µM and 11.1 µM
inactive: [1] | [3] | [4] | [9] | [16] | [17] | [10] | [6] | [7] | [13] | [11]

COc1nc(C)nc(NC(=O)NS(=O)(=O)c2ccccc2Cl)n1
inactive: [1] | [8] | [2] | [3] | [4] | [5] | [18] | [9] | [17] | [10] | [6] | [19] | [7] | [13] | [11]

COc1cnc(OC)n2nc(NS(=O)(=O)c3c(OCC(F)F)cccc3C(F)(F)F)nc12
inactive: [12] | [1] | [2] | [4] | [5] | [10] | [6] | [7] | [13] | [11]

CCON=C(CC)C1=C(O)CC(c2c(C)cc(C)cc2C)CC1=O (stereo unspecified)
inactive: [1] | [3] | [4] | [5] | [9] | [16] | [17] | [10] | [6] | [19] | [7] | [13] | [11]
active: [2] 64.2 µM

CN(C)C(=S)SSC(=S)N(C)C
active: [12] 35 µM | [2] 0.0128 µM
inactive: [1] | [3] | [4] | [17] | [19] | [7] | [11]

CC(C)C1(C)N=C(c2nc3ccccc3cc2C(=O)O)NC1=O (stereo unspecified)
inactive: [1] | [8] | [2] | [3] | [4] | [5] | [16] | [17] | [10] | [6] | [11] | [15]
active: [7] 0.000357 µM

COC(=O)C=C(C)OP(=O)(OC)OC
active: [2] 48.1 µM | [7] 0.0004 µM
inactive: [1] | [3] | [4] | [5] | [20] | [18] | [17] | [10] | [6] | [19] | [13] | [11]

CC(Oc1ccc(Cl)cc1Cl)C(=O)O (stereo unspecified)
inactive: [12] | [1] | [3] | [9] | [17] | [6] | [7] | [15]
active: [2] 0.67 µM

Reference: PubChem BioAssay (EPA / NIEHS)
